Some test systems named below: HCT-15 colon; HT29 colon; SNB-75 CNS; SNB-19 CNS; U251 CNS; PC-3 prostate; SK-MEL-5 melanoma; UACC-62 melanoma; LOX IMVI melanoma; SK-MEL-28 melanoma; SK-MEL-2 melanoma; EKVX NSCLC; SN12C renal; UO-31 renal; TK-10 renal; ACHN renal; CAKI-1 renal; A498 renal; CCRF-CEM leukemia; MOLT-4 leukemia.
Experiment in all cases: NCI-60 one-dose screen, 48 h (100 = growth as untreated, 0 = no growth, -100 = all killed)
Holding throughout (settings): 10 µM unless noted

The panel holds about 83,000 compounds, 20% with a hit somewhere; the sample as a whole holds those more often.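 Note: values are percent growth. 100 is the growth of untreated cells, values between 100 and 0 indicate rising inhibition; between -100 and 0 indicates cell death.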 Values without a mark were called inactive. Activity calls are given as the source filed them. The calls were made as follows: active = growth percent below 10; inactive = the rest.

Take `CCOC(=O)c1sc(NC(=O)COc2cccc(/C=C3\CCc4cc(OC)ccc4C3=O)c2)nc1C`: the growth with HCT-15 colon was 56.5%; in the assay on HT29 colon, 39.6%; in the assay on SNB-75 CNS it was 99.3%; with SNB-19 CNS it was 58.4%; in the assay on U251 CNS it was 41.1%; with PC-3 prostate, 48.9%. The growth is 44.1% with SK-MEL-5 melanoma; 60.8% in the assay with UACC-62 melanoma; 48.8% with LOX IMVI melanoma; 103% in the assay on SK-MEL-28 melanoma; 42.6% in the assay on SK-MEL-2 melanoma; 82.9% with EKVX NSCLC. Further, the growth with SN12C renal is 48.9%; with UO-31 renal, 14%; in the assay on TK-10 renal it was 89.3%; with ACHN renal it was 85.7%; in the assay with CAKI-1 renal, 60.2%; with A498 renal it was 85.8%. In addition, the growth with CCRF-CEM leukemia was -17.2% (active); in the assay with MOLT-4 leukemia, 7.22% (active).
`CC(=O)Nc1cc2c3c(cccc3c1)-c1ccccc1-2`: the growth with HCT-15 colon is 79.4%; in the assay on HT29 colon it was 108%; in the assay on SNB-75 CNS, 60.1%; in the assay with SNB-19 CNS, 91.2%; in the assay on U251 CNS it was 75.3%; in the assay with PC-3 prostate, 57.9%. The growth in the assay with SK-MEL-5 melanoma was 102%; in the assay with UACC-62 melanoma, 89%; in the assay with LOX IMVI melanoma it was 75.9%; in the assay on SK-MEL-28 melanoma it was 103%; in the assay on SK-MEL-2 melanoma it was 83.5%; in the assay on EKVX NSCLC, 55.1%. Also, the growth in the assay with SN12C renal is 31.6%; in the assay with UO-31 renal, 19.2%; in the assay with TK-10 renal it was 96.3%; in the assay on ACHN renal, 91.5%; in the assay with CAKI-1 renal, 33.5%; with A498 renal, 58.7%. Besides, the growth was 21.4% in the assay on CCRF-CEM leukemia and 45.8% with MOLT-4 leukemia.
Consider `CC1=C([Se]CC(OC(=O)[C@@H](CSSC(C)(C)C)NC(=O)C(C)(C)C)C(=O)NCCCCCC(=O)OCc2ccccc2)C(=O)c2ccccc2C1=O` (some centres undefined), for which the growth with HCT-15 colon is 20.4%; with HT29 colon, -29.5% (active); with SNB-75 CNS it was -92.5% (active); in the assay on SNB-19 CNS, -73.5% (active); in the assay with U251 CNS, -37.5% (active); in the assay with PC-3 prostate it was -20.8% (active). Besides, the growth in the assay with SK-MEL-5 melanoma was -48.8% (active); in the assay on UACC-62 melanoma, -30.6% (active); in the assay with LOX IMVI melanoma, 4.76% (active); with SK-MEL-28 melanoma, -27.3% (active); in the assay on SK-MEL-2 melanoma it was -24.2% (active); in the assay on EKVX NSCLC it was -24.2% (active). In addition, the growth is 2.42% (active) with SN12C renal; -78.5% (active) in the assay on UO-31 renal; -29.3% (active) in the assay on TK-10 renal; -10.9% (active) in the assay on ACHN renal; -19.3% (active) with CAKI-1 renal; -5.18% (active) in the assay with A498 renal. Further, the values for the growth with CCRF-CEM leukemia and in the assay with MOLT-4 leukemia were 3% (active) and 5.23% (active), respectively.
For `Cn1c(=O)c2[nH]c(=S)n(Cc3ccccc3)c2n(C)c1=O`, the growth in the assay with HCT-15 colon is 102%; in the assay with HT29 colon it was 111%; with SNB-75 CNS it was 84.9%; with SNB-19 CNS, 99.1%; with U251 CNS, 110%; in the assay with PC-3 prostate it was 98.2%. The growth with SK-MEL-5 melanoma was 102%; with UACC-62 melanoma it was 91.8%; in the assay with LOX IMVI melanoma, 88.1%; with SK-MEL-28 melanoma, 122%; in the assay on SK-MEL-2 melanoma, 104%; with EKVX NSCLC, 125%. The growth is 99% in the assay with SN12C renal; 91.4% with UO-31 renal; 104% with TK-10 renal; 96.1% in the assay on ACHN renal; 111% in the assay with CAKI-1 renal; 92.8% in the assay on A498 renal. For the same compound, the growth with CCRF-CEM leukemia was 113%; in the assay on MOLT-4 leukemia, 81.9%.
As to `COC(=O)Nc1ccc2ccc3c(NC(=O)OC)ccc4ccc1c2c43` (tested in a mixture with another compound), the growth in the assay on HCT-15 colon is 35.6%; in the assay with HT29 colon, 30.6%; with SNB-75 CNS it was 50.7%; with SNB-19 CNS, 60.8%; with U251 CNS it was 41%; with PC-3 prostate, 48.4%. The growth was 37.3% in the assay on SK-MEL-5 melanoma; 41.5% in the assay with UACC-62 melanoma; 32.9% in the assay with LOX IMVI melanoma; 73.3% with SK-MEL-28 melanoma; 52.8% with SK-MEL-2 melanoma; 68.1% with EKVX NSCLC. In addition, the growth is 68.4% with SN12C renal; 42.1% with UO-31 renal; 85.9% with TK-10 renal; 59% with ACHN renal; 50.7% in the assay with CAKI-1 renal; 54.4% in the assay with CCRF-CEM leukemia. Besides, the growth with MOLT-4 leukemia is 35%.
In the case of `COP(=O)(OC)C(c1ccccc1)(c1ccccc1)c1ccccc1`, the growth with HCT-15 colon is 107%; with HT29 colon it was 91.4%; with SNB-75 CNS it was 108%; in the assay on SNB-19 CNS, 99.9%; in the assay with U251 CNS, 87.7%; in the assay on PC-3 prostate, 75.2%. Also, the growth is 89.5% in the assay on SK-MEL-5 melanoma; 70.9% with UACC-62 melanoma; 84.2% with LOX IMVI melanoma; 109% with SK-MEL-28 melanoma; 101% with SK-MEL-2 melanoma; 101% in the assay on EKVX NSCLC. The growth in the assay on SN12C renal is 97.7%; in the assay with UO-31 renal, 113%; with TK-10 renal, 69%; in the assay on ACHN renal, 107%; in the assay on CAKI-1 renal, 83%; with A498 renal, 93%. The growth in the assay on CCRF-CEM leukemia was 84.3%; in the assay on MOLT-4 leukemia, 46.5%.

Source of the values: PubChem BioAssay (NCI).
